Screening results as filed in PubChem.
Hits are enriched below; roughly 4% of the tested compounds scored in any of these assays.
Mdm2-MdmX inh – disrupts the human Mdm2-MdmX interaction; O15151+Q00987; SaOS-2 split-luciferase Mdm2/MdmX complementation, luminescence; inhibition, % at 8 µM; hit rate 3% among 330,000;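 active = inhibition of at least 50% at 8 µM in the primary screen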
PAX8 reporter – PAX8 transcriptional activity inhibition | RMG-I TPO-luciferase reporter, SteadyGlo, 24 h | inhibition, % at 12.6 µM | hit rate 1.2% among 360,000 | AID 652154;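 active = mean replicate inhibition at least 60% with every replicate also reaching 60%; inconclusive = only one of the two criteria is met; inactive = mean below 60% and not all replicates reaching 60%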;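 note: luciferase light reporting Pax8 driven TPO promoter activity; plate controls were median of neutral control wells for no effect and mitoxantrone controls for full effect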
Shn3 3UTR inh – Schnurri-3 reporter inhibition in Clone20 osteoblasts; Clone20 osteoblast Shn3 3'UTR firefly luciferase, 24 h; inhibition, % at 12.5 µM; hit rate 0.52% among 360,000;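 active = mean inhibition of at least 75% with every replicate also reaching 75%; inconclusive = mean inhibition at least 75% but some replicate below; inactive = mean inhibition below 75%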;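 note: 0% = median of neutral control wells and 100% = pilot-screen positive control compound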
CSC inhib – blocks cancer stem cells; inhibition, % at 7.5 µM; AID 2717; cancer stem cell-like cells viability, luminescence; hit rate 1.1% among 300,000; in the data active = inhibition above about 75%; inconclusive = no clear call, values can overlap the other calls; tested in HMLE shEcad cells
Beta apoptosis – blocks beta cell apoptosis; hit rate 0.8% among 300,000; INS-1E cytokine-induced death, ATP luminescence, 48 h; percent of positive-control rescue, neutral wells zero; protection from apoptosis, % (concentration not given with the values); AID 435005;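 active = Every replicate reaches about 75%, or at least half do and their mean reaches it too, limit read from the data; inconclusive = At least half of replicates reach the limit but their mean does not; inactive = Under half of replicates reach the limit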;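 note: 0% = cytokine-treated negative control wells and 100% = positive control rescue; higher means more ATP so stronger rescue from cytokine killing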
Gli-Sufu antag – antagonists of Gli-Sufu signaling. Sufu-KO-LIGHT fibroblasts, Gli luciferase reporter luminescence. inhibition, % at 5 µM. hit rate 0.74% among 340,000. AID 588413;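 active = inhibition above about 55%, limit read from the data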;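 note: 0% = DMSO-treated cells and 100% = wells with medium but no cells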
Active calls of the source: *; ? = inconclusive; . = no result given; ! = not confirmed by another sample.

SMILES | Mdm2-MdmX inh | PAX8 reporter | Shn3 3UTR inh | CSC inhib | Beta apoptosis | Gli-Sufu antag
COc1ccc(NC(=S)NN(C)C(=S)Nc2ccc(OC)cc2)cc1 | 44 | 1 | -7 | 123* | 2 | -4
Cc1ccc(F)cc1S(=O)(=O)N[C@@H]1CCN(C(=O)c2ccc(OC(C)C)cc2)C1 | . | 5 | . | . | . | .
C/C(=N\NC(=O)c1c(C)nc2ccccn12)c1ccc(C(C)(C)C)cc1 | -24 | -19 | -77 | 26 | . | -20
CC(C)Cc1csc(NC(=O)c2ccc(F)cc2)c1C(=O)O | 7 | -17 | -2 | 121* | -6 | 3
Cc1ccc(O)c(Nc2c3ccccc3nc3ccccc23)c1 | 39 | 6 | 4 | 4 | 15 | 3
Cc1ccccc1NC(=O)C(Cl)=C(Cl)Cl | 45 | 94* | 5 | ? | -12 | -1
CCOc1ccc(C(=O)Nc2cccc(C(=O)O)c2)cc1Cl | -86 | 51 | -13 | 1 | . | -39
CN(C)CC/C=C1/c2ccccc2Sc2c(O)cc(Cl)cc21 | 43 | . | -20 | -6 | -3 | 5
Cc1ccc(C(=O)/C=C/c2cc(Br)cc(Br)c2O)o1 | 24 | -34 | -1 | 94* | 3 | 3
O=C(NCC(F)(F)F)[C@@H]1[C@@H](CO)[C@@H]2Cn3c(ccc(-c4cccnc4)c3=O)[C@@H]2N1Cc1ccncc1 | . | 4 | . | . | . | .
C#CCN(C[C@@H]1[C@@H](OC(=O)NCc2ccccc2F)[C@@H](OC(=O)NCc2ccccc2F)Cn2c(=O)ccc(=O)n21)S(=O)(=O)c1ccc(C)cc1 | . | 105* | 96* | . | . | .
N#C[C@H]1[C@@H](c2ccc(C#CC3CCCCC3)cc2)[C@@H](CO)N1S(=O)(=O)c1ccccc1 | . | 79* | . | . | . | .
OC[C@H]1[C@@H](c2ccccc2)C2(CN(Cc3nccs3)C2)N1CCC(F)(F)F | . | -7 | . | . | . | .
C[C@@H]1CN([C@H](C)CO)C(=O)Cc2cc(NC(=O)Cc3ccccc3)ccc2O[C@@H]1CN(C)Cc1ccc2c(c1)OCO2 | . | 24 | . | . | . | .
O=C(C[C@@H]1C=C[C@@H](NC(=O)c2cccc(F)c2)[C@H](CO)O1)NCc1ccc(Oc2ccccc2)cc1 | . | 16 | . | . | . | .
O=C(CN1CCOCC1)NCC[C@H]1CC[C@H](NC(=O)c2ccccc2F)[C@@H](CO)O1 | . | 0 | . | . | . | .
O=C(/C=C/c1ccc2c(c1)OCO2)NCCSCc1ccc(Cl)cc1 | 18 | . | 10 | 93* | -3 | -19
C/C=C/c1cnc2c(c1)C(=O)N([C@@H](C)CO)C[C@@H](C)[C@H](CN(C)Cc1cccc(C(=O)O)c1)O2 | . | -20 | . | . | . | .
O=C(C[C@@H]1C[C@@H]2c3cc(NC(=O)Cc4ccncc4)ccc3O[C@@H]2[C@@H](CO)O1)NCc1ccccn1 | . | 0 | . | . | . | .
O=C(C[C@H]1CC[C@H]2[C@@H](COC[C@@H](O)CN2S(=O)(=O)c2ccccc2F)O1)NCc1ccccc1Cl | . | 3 | . | . | . | .
C/C(=N\OCC(=O)NCC(F)(F)F)c1cc2ccccc2o1 | -20 | 84* | -65 | 0 | 3 | -31
COCc1cn(CC[C@H]2CC[C@@H](NC(=O)Nc3ccc(F)cc3)[C@@H](CO)O2)nn1 | . | -7 | . | . | . | .
O=C(C1CC1)N1C[C@@H]2N[C@H](C1)C2c1ccc(-c2ccccc2F)cc1 (stereo partly drawn) | . | 87*! | . | . | . | .
Cc1ccc(N/N=C/c2ccncc2)cc1 | -26 | -2 | -28 | 79* | -1 | -58
Cc1cccc(C)c1OCC(=O)OC/C(O)=C(\C#N)c1nc2ccccc2[nH]1 | -16 | 69* | 15 | -2 | 0 | -3
SMILES | Mdm2-MdmX inh | PAX8 reporter | Shn3 3UTR inh | CSC inhib | Beta apoptosis | Gli-Sufu antag
O=C(c1ccccc1)N1CC(=O)N2[C@H](CO)[C@H](c3ccc(C4=CCCC4)cc3)[C@@H]2C1 | . | 0 | . | . | . | .
COc1ccccc1C#Cc1ccc([C@H]2[C@H](C#N)N(C(=O)C3CC3)[C@H]2CO)cc1 | . | 91* | . | . | . | .
CCCOc1cc(N(CC)CC)ccc1/C=C(/C#N)c1nc2ccc(C)cc2[nH]1 | 49 | . | 9 | 58 | 45 | 51
CC1(C)Cc2c(c(N3CCOCC3)nc3sc4c(NCc5ccco5)nnnc4c23)CS1 | 36 | . | 2 | . | 6 | 3
C=CCC1(CC=C)CCCN1C(=O)c1cc(COc2ccc(F)c(F)c2)on1 | 11 | 6 | 1 | -8 | 8 | -17
O=C(C[C@@H]1CC[C@H](NC(=O)c2ccccn2)[C@H](CO)O1)NCc1cccc(F)c1 | . | -10 | . | . | . | .
Cc1nnc2ccc(Oc3ccc(-c4ccccc4)cc3)nn12 | 15 | . | 59 | -3 | 92* | 18
CCC(=O)N1CC2(CCN(Cc3ccc(Cl)cc3)CC2)c2c(n(C)c3cc(OC)ccc23)[C@H]1CO | . | 36 | . | . | . | .
Cc1oc2c(c1C(=O)O)C(=O)c1ccccc1C2=O | 24 | 30 | -21 | 2 | -12 | -3
CCn1c(C)nc2cc(C(=O)N/N=C/c3cccc(O)c3O)ccc21 | 25 | -1 | 91* | -5 | 76* | 17
O=c1cc(C(F)(F)F)[nH]c2c(OC(F)(F)F)cccc12 | -8 | 27 | 20 | 79* | 6 | -1
CCN(c1nc(N)c(C(=O)N=C(N)N)nc1Cl)C(C)C | -2 | 107* | 15 | -3 | . | 4
O=C(C[C@@H]1C[C@H]2c3cc(NC(=O)CC4CC4)ccc3O[C@H]2[C@H](CO)O1)NCC(F)(F)F | . | 0 | . | . | . | .
CN(c1ccccc1)S(=O)(=O)c1cccc(NC(=O)c2ccc3ncsc3c2)c1 | 27 | 9 | 88* | 4 | 10 | -5
C[C@@H]1CN([C@H](C)CO)C(=O)c2cc(NC(=O)Nc3ccc(F)cc3)ccc2O[C@@H](C)CCCCO[C@H]1CN(C)S(=O)(=O)c1ccccc1 | . | 88* | . | . | . | .
Cc1nc2ccc(NC(=O)c3cccc(S(=O)(=O)N(C)c4ccccc4)c3)cc2s1 | 12 | . | 90* | 2 | 8 | 15
